Source: PubChem BioAssay (NCI)
Compounds without any hit were thinned out: in the full panel of roughly 79,000, 15% have a hit. A number with no mark means an inactive call. Active and inactive are the calls of the source. Rule as the data show it: active = growth inhibition above about 70%; inactive = the rest.

Assay: NCI Yeast Anticancer Drug Screen. Data for the mec2-1 strain (AID 157)
Details: S. cerevisiae mec2-1 strain, stronger effect = higher value
Protocol: Growth inhibition of yeast strains with defined genetic alterations is measured as a screen for potential anti-cancer activity. Selected strains with alterations in DNA damage repair or cell cycle control were exposed to compounds and growth inhibition was measured relative to vehicle treated controls. The strain used in this assay is mec2-1

[1] = at 5.0 µM (retest, dose inferred, filed as 0.5)
[2] = at 50.0 µM (retest, dose inferred, filed as 5.0)

SMILES: C/C(=N\NC(=S)N1CCN(C2CCCCCC2)CC1)c1ccccn1
- growth inhibition [1]: -6%
- growth inhibition [2]: 99% (active)
- growth inhibition (at 50.0 µM): 65.3%

SMILES: Cc1ccc(C(=O)C(CN(C)C)CN(C)C)cc1C
- growth inhibition [1]: 12%
- growth inhibition [2]: 90% (active)
- growth inhibition (at 50.0 µM): 90.2% (active)

SMILES: CCOP(=O)(OCC)/C(C#N)=C/c1ccc(Oc2ccccc2)cc1
- growth inhibition [1]: -42%
- growth inhibition [2]: 98% (active)
- growth inhibition (at 50.0 µM): 93.6% (active)

SMILES: Cc1cccc(NC(=O)c2cc3cc(N=Nc4ccccc4Cl)ccc3oc2=O)c1
- growth inhibition [1]: -2%
- growth inhibition [2]: -2%
- growth inhibition (at 50.0 µM): 70% (active)

SMILES: CC1=C(C(=O)OC(C)C)C(c2ccccc2[N+](=O)[O-])C(C(=O)OC(CO[N+](=O)[O-])CO[N+](=O)[O-])=C(C)N1 (configuration not stated)
- growth inhibition [1]: 30%
- growth inhibition [2]: 27%
- growth inhibition (at 50.0 µM): 87.7% (active)

SMILES: Oc1ccc(O)c2c(O)c3ccccc3c(O)c12
- growth inhibition [1]: 15%
- growth inhibition [2]: 77% (active)
- growth inhibition (at 50.0 µM): 50.4%

SMILES: CCCCCCCCCCCCCCCCN
- growth inhibition [1]: 20%
- growth inhibition [2]: 99% (active)
- growth inhibition (at 50.0 µM): 99.4% (active)

SMILES: COc1cccc2c1C(=O)c1c(O)c3c(c(O)c1C2=O)CC(O)(C(C)=O)CC3OC1CC(N/C(C)=C/C(C)=O)C(O)C(C)O1 (configuration not stated)
- growth inhibition [1]: 65%
- growth inhibition [2]: 98% (active)
- growth inhibition (at 50.0 µM): 90% (active)

SMILES: N=C(N)SCc1ccc(Br)cc1
- growth inhibition [1]: -29%
- growth inhibition [2]: -23%
- growth inhibition (at 50.0 µM): 13.8%

SMILES: O=P(OCCCl)(OCCCl)C(Nc1cccc2ccccc12)c1ccccc1 (configuration not stated)
- growth inhibition [1]: -8%
- growth inhibition [2]: 72% (active)
- growth inhibition (at 50.0 µM): 91.4% (active)

SMILES: Fc1cccc(CSc2n[nH]c(=S)c3nc[nH]c23)c1
- growth inhibition [1]: -8%
- growth inhibition [2]: -1%
- growth inhibition (at 50.0 µM): 10%

SMILES: O=C(OCc1ccccc1)N1N=NC2C1C1CC(OCc3ccccc3)(OCc3ccccc3)C2O1 (configuration not stated)
- growth inhibition [1]: 2%
- growth inhibition [2]: 2%
- growth inhibition (at 50.0 µM): -21.9%

SMILES: C/C(=N\NC(=S)Nc1ccc(Cl)cc1)c1nc2ncccc2[nH]1
- growth inhibition [1]: -6%
- growth inhibition [2]: 98% (active)
- growth inhibition (at 50.0 µM): 90.2% (active)

SMILES: C(=C\[n+]1ccc2ccccc2c1)/c1ccccc1
- growth inhibition [1]: -2%
- growth inhibition [2]: 12%
- growth inhibition (at 50.0 µM): 26.9%
